Compound activity from PubChem.
HEK cytotox – kills HEK 293 cells. HEK 293 viability, ATP luminescence (CellTiter-Glo), 48-72 h. Potency, µM (doses to about 115 µM), usual class: inhibitors. 6.6% of 94,000 active. AID 1345083; also: nearly all actives have a fitted effect of over 60% in size
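Pintool-delivered compounds were incubated with HEK 293 cells (250 cells/well) at 37 degree Celsius for 48 or 72 hr. ATP-dependent luminescence (CellTiter-Glo) then reported remaining viable cells.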
hNpr1 antagonist – antagonists of human natriuretic peptide receptor Npr1 | HEK293 hNpr1 GloSensor cGMP, ANP-stimulated luminescence | Potency, µM (highest dose often 46.3 µM), hits mostly inhibitors | 1.6% of 76,000 active | AID 1347048 | P16066; calls by dose curve; also: nearly all actives have a fitted effect of over 60% in size
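HEK293 cells stably expressing human Npr1 and cGMP GloSensor pGS-40F, loaded 2 h with 2% GloSensor reagent, given compound 30 min at room temperature. Luminescence read before and 20 min after 0.1 nM hNppA.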
NIH3T3 tox – cytotoxic compounds in NIH 3T3 cells; AID 1345082; Potency, µM (titrated, usually from 96.7 µM), most hits filed as inhibitors; NIH 3T3 viability, CellTiter-Glo ATP luminescence, 48-72 h; 4.3% of 94,000 active; also: nearly all actives have a fitted effect of over 55% in size
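First NIH 3T3 cells are plated at 400 cells/well; next compound is pinned in; then plates incubate 48 or 72 hr at 37 °C; finally CellTiter-Glo is added and luminescence read after 10 min.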
GPT2 inh – blocks human glutamate pyruvate transaminase 2; Q8TD30; Recombinant GPT2, coupled pyruvate oxidase/HRP Amplex Red fluorescence; Potency, µM (titrated, usually from 57.7 µM), most hits filed as inhibitors; 0.25% of 100,000 active; AID 1671188; also: nearly all actives have a fitted effect of over 60% in size
Target sequence (Q8TD30 whole entry, looked up): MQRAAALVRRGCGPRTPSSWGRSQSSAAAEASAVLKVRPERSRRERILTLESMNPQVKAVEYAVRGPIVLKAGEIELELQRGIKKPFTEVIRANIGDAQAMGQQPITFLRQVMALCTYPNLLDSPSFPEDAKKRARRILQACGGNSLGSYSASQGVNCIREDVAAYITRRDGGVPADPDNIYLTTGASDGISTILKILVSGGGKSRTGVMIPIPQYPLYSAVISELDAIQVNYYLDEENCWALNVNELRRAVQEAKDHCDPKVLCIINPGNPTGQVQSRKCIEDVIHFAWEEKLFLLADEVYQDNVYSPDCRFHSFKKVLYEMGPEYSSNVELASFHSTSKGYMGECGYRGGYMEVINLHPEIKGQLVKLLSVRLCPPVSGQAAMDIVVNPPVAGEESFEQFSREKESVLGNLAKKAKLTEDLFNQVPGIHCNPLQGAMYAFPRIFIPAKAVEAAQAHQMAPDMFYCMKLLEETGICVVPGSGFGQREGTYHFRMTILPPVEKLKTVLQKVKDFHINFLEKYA
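Fluorescence of coupled pyruvate oxidase/HRP/Amplex Red system (50uM Amplex, 30 min, dark) reports pyruvate formed by GPT2. Enzyme reaction: 10ng/uL GPT2, 2mM L-alanine, 250uM a-KG, 30 min room temperature, pH 7.5; 50uM AOA control.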
Luciferase inh – Photinus pyralis luciferase inhibition | 2.5% of 76,000 active | Potency, µM (titrated, usually from 115 µM), actives largely listed as inhibitors | purified P. pyralis luciferase, luminescence, biochemical | P08659; also: nearly all actives have a fitted effect of over 65% in size
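Luminescence read by CCD imager after adding enzyme (10nM final) to wells holding compound, titrated in qHTS. Substrates 10uM each D-luciferin and ATP; buffer 50mM Tris acetate pH 7.5, 10mM Mg acetate, Tween-20, BSA.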
Hits are given with their value; - = inactive; ? = inconclusive; . = no result given; ! = not confirmed by another sample. Most compounds without a hit are left out; they make up all but 10% or so of the library. Unless noted, calls follow the shape of the dose curve; as a rule, active = well fitted curve in the direction sought with a large enough effect; inconclusive = small, poorly fitted or top-dose-only effect, or another doubt; inactive = no such curve, though single readings can be large; an effect the other way counts as inactive or inconclusive.

SMILES	HEK cytotox	hNpr1 antagonist	NIH3T3 tox	GPT2 inh	Luciferase inh
CC1(C)[C@H]2CC[C@@H](CNC(=O)c3ccc(Cl)nc3)[C@@H]1C2	?	-	79.4µM	-	-
CC(C)N1C[C@@H](CO)[C@H](c2nc(-c3cccnc3)no2)C1	?	-	-	-	20µM
COc1cccc(-c2ccc(CN3CCCC3C(=O)NCc3ccc(C(F)(F)F)cc3)cc2)c1 (centres undefined)	35.5µM	.	?	-	.
CN1C(=O)C2(CCN(C(=O)CCC3CCCCC3)CC2)c2ccccc21	45µM	-	?	?	-
O=C(NC1CCCCC1)c1nc2sccn2c1-c1ccc(C(F)(F)F)cc1	?	.	40µM	-	.
Cc1nc2c(c(-c3ccc(O)cc3)n1)CN(C(=O)C1CC1)CC2	-	-	-	-	-
NC(=O)CNC(=O)C1=C[C@@H](NC(=O)Nc2ccc(OC(F)(F)F)cc2)[C@@H](O)[C@H](O)C1	-	-	-	?	-
C#CCNC(=O)c1nc(-c2ccsc2)c2cnccn12	100µM	-	-	-	-
COC1CCN(C(=O)Cc2c[nH]c3ncc(-c4cccnc4)cc23)CC1	-	-	79.4µM	-	-
CSc1ccc(-c2cccc(C(=O)NCC(=O)NCc3cccnc3)c2)cc1	22µM	.	?	-	.
Cc1ccc(-c2cccc(CN3CCCC(N[S+](=O)([O-])c4c(C)noc4C)C3)c2)cc1Cl (centres undefined)	13µM	.	16µM	-	.
CCCc1cc(C(N)=S)ccn1	.	.	.	-	.
COc1cc2c(cc1OC)CN(Cc1cc3n(n1)CCCNC3)CC2	-	-	-	-	-
O=C(C[C@@H]1CCNC[C@@H]1Cc1cc(COc2ccccc2)on1)NCc1ccccc1	79.4µM	-	?	-	-
Cc1noc(C)c1CC(=O)N1C[C@@H](Oc2ccccc2)C[C@@H]1C(=O)N1CCOCC1	-	-	-	-	-
c1cc(-c2cc(-c3ccc(N4CCOCC4)nc3)cn3cncc23)ccn1	?	-	?	-	-
Cc1nc(-c2ccccc2)n(Cc2cccc(C(F)(F)F)c2)c(=O)c1CCO	50µM	-	?	-	-
O=C(CN1C(=O)COc2ccc(C(=O)COc3ccc(Cl)cc3F)cc21)NC1CCCCC1	28.2µM	-	?	-	-
O=C(Nc1cccc(F)c1)N1CC(Oc2ccc(-c3nc(-c4ccccc4)no3)cc2)C1	?	7.08µM	?	-	2.51µM
Cc1cccc(NC(=O)c2ccc(CN3C(=O)NC4(CCOCC4)C3=O)cc2)c1	?	-	-	-	?
Cc1nc(CN2C[C@H](C(=O)NCCOc3ccccc3)C[C@@H]2c2ccc(F)cc2)cs1	89µM	-	56µM	-	-
C#CCNC(=O)c1cc(C(C)(C)C)c2cccn2n1	-	.	-	-	.
Cc1ccccc1OCC(=O)N1CCc2nc3cc[nH]n3c(=O)c2C1	?	-	-	-	-
Cc1cc(C)cc(-c2ccc(CN3CCCC(NC(=O)Nc4ccccc4)C3)cc2)c1 (centres undefined)	?	.	10µM	-	.
CCS(=O)(=O)N1CCC(c2noc(COc3ccc(F)cc3)n2)C1 (centres undefined)	?	-	-	-	-
SMILES	HEK cytotox	hNpr1 antagonist	NIH3T3 tox	GPT2 inh	Luciferase inh
CCC1=C(C(=O)OC)C(c2ccc(Cl)cc2)N2C(CC(=O)N3CCOCC3)=CSC2=N1 (centres undefined)	?	?	-	-	-
CCOC(=O)Nc1ccc(NCc2ccc(F)cc2)nc1N	.	.	.	10µM!	.
c1ccc(CN2CCNc3cnc(Nc4ccncn4)cc3C2)cc1	?	-	?	?	-
Cc1sc2ccn(CC(C)C)c(=O)c2c1C(=O)N1CCC(C)CC1	44.7µM	-	-	-	-
CCN1c2cc(C(=O)Nc3cccc(C)c3)ccc2C(=O)N2CCCC21 (centres undefined)	?	-	?	-	-
COc1ccc(-c2cc(N3CCCN(C(=O)Cc4cccc(OC)c4)CC3)n[nH]2)cc1	?	-	-	?	-
